The panel holds about 83,000 compounds, 20% with a hit somewhere; the sample as a whole holds those more often.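 Plates (96-well) were seeded with cells, treated with compound at one concentration, and incubated for 48 hours before percent growth was determined.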 A number with no mark means an inactive call. Active and inactive are the calls of the source. How the source made its calls: active means growth percent below 10; inactive means the rest.

The test concerns MDA-MB-468 breast. Kind of test: NCI-60 one-dose screen, 48 h (100 = growth as untreated, 0 = no growth, -100 = all killed). Conditions: 10 µM unless noted.
Consider `CC(C)C[C@H](NC(=O)CCn1ccc2ccccc2c1=O)B(O)O`, for which the growth was 6.61% (active).

With `Cc1ccc(C)c(COc2cc(NC(=O)c3ccc4c(c3)OCO4)ccc2N(C)S(C)(=O)=O)c1`, the growth is -29.6% (active).

`CCCCCC/C=N/Nc1ccc([N+](=O)[O-])cn1`: the growth is 108%.

For the compound `CCOC(=O)C1(Cc2ccccc2)CCN(Cc2cccc(OC)c2O)CC1`, the growth is -9.39% (active).

Consider `CNS(=O)(=O)c1n[nH]nc1-c1cc(C(C)(C)C)c(O)c(C(C)(C)C)c1`, for which the growth was 92.2%.

Turning to `CN(C)CCOC(=O)Nc1ccc(Cc2ccc(NC(=O)OCCN(C)C)cc2)cc1`, the growth was 40.4% [100 µM].

For `CCOC(=O)C(C#N)=C1CCN(C)CC1`, the growth is 123%.

With `O=C1NC(=O)C(Cc2ccc(OCc3ccc(-c4ccc(Cl)cc4Cl)cc3)cc2)S1` (stereo not given), the growth is 14.3%.

As for `COC1=CC(c2ccc[nH]2)=N/C1=C\c1[nH]c(C)c(C(=O)CCCCC(=O)NC(C)(C)C)c1C`, the growth was 33.9%.

Consider `CCOC(=O)c1ccc(NC(C)=O)o1`, for which the growth was 89.3%.

For `COc1cccc2cc(N(C)c3ncnc4ccccc34)ccc12`, the growth is -7.56% (active).

With `O=[N+]([O-])c1cnc(Sc2ccncn2)s1`, the growth was -63.7% (active).

In the case of `CNC(=O)c1c(NC(=O)c2ccccc2C(F)(F)F)sc2c1CCC(=O)C2`, the growth was 25.1%.

As to `C[C@@H]1C(=O)N(C[C@@H](Cc2ccccc2)NC(=O)OCc2ccccc2)[C@]1(Cc1ccccc1)C(=O)OCc1ccccc1`, the growth is 26.1%.

Consider `CC(=O)c1c([Si](C)(C)C)c2cc(C#N)ccn2c1C(=O)c1ccc(Br)cc1`, for which the growth is 79.9%.

In the case of `CCOC(=O)C1=C(C)N2C(=NC3=C(CCCC/C3=C\c3cc(OC)c(OC)c(OC)c3)C2c2cc(OC)c(OC)c(OC)c2)S1` (stereo not given), the growth was 25.2%.

For `COc1cc(C(=O)NN=C2c3ccccc3-c3ccccc32)cc(OC)c1OC`, the growth was -3.4% (active).

In the case of `CC1=CC[C@@H]2CC[C@]3(C)[C@H](CC[C@@H]4[C@@]5(C)CCCNC(C)(C)[C@@H]5CC[C@]43C)[C@H]2[C@@H]1C`, the growth is -47.2% (active).

For the compound `Cn1c(=O)c2c(nc3n2CCN(CCc2ccc(OCCN4CCOCC4)cc2)C3)n(C)c1=O`, the growth was 97.9%.

On to `O=C(CCOCCNC(=O)COc1ccc2c(c1)OCC(c1ccc(F)cc1)C2=O)NCCCC(O)(P(=O)(O)O)P(=O)(O)O` (stereo not given), for which the growth was 106%.

On to `CCOC(=O)c1c(C)nc2c(c1N)/C(=C/c1cc(OC)c(OC)c(OC)c1)C(=O)N2c1ccc(OC)cc1`, for which the growth was 56%.

With `Cc1ccc(C(C)C)cc1NC(=O)Nc1ccc([N+](=O)[O-])cc1`, the growth is 4.03% (active).

With `Clc1ccccc1-c1nc2ccccc2[nH]1`, the growth was 88.3%.

As to `CC1(C)CC[C@]2(C(=O)N3CCOCC3)CC[C@]3(C)C(=CC[C@@H]4[C@@]5(C)C/C(=C/c6ccccn6)C(=O)C(C)(C)[C@@H]5CC[C@]43C)[C@@H]2C1`, the growth was 40.8%.

Consider `Oc1c(Cl)cc(Cl)c2ccc(CN3CCCCC3)nc12`, for which the growth is 29.3%.
